Holding throughout (conditions): mRNA level, 48 h; actives raise or lower the signal
Read-out in test [1]: DNA damage-inducible transcript 3 (DDIT3), DDIT3 (gene 1649)
Kind of test: LTEA_HepaRG_DDIT3: Life Technologies and Expression Analysis (LTEA) Assay for DNA damage-inducible transcript 3 (DDIT3) using HepaRG (AID 2283488). In outline:
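Eight-point concentration-response (100 uM highest, half-log dilutions) in HepaRG, 48 h, duplicate wells. Endpoint: qRT-PCR mRNA, normalized (ACTB, GAPDH, POLR2A), bidirectional fitting with DMSO as baseline.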

Read-out in test [2]: Pro-epidermal growth factor (Homo sapiens) (UniProt P01133)
The test can be described thus: LTEA_HepaRG_EGF: Life Technologies and Expression Analysis (LTEA) Assay for Epidermal growth factor (EGF) using HepaRG (AID 2283489). In a few lines: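 qRT-PCR readout of EGF transcript after 48 h chemical exposure of HepaRG cells; eight concentrations from 100 uM down in half-log steps, duplicate wells, 0.5% DMSO vehicle. Bidirectional curve fitting against DMSO baseline.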

Read-out in test [3]: Early growth response protein 1 (EGR1) transcription factor, EGR1 (gene 1958)
The test can be described thus: LTEA_HepaRG_EGR1: Life Technologies and Expression Analysis (LTEA) Assay for Early growth response protein 1 (EGR1) transcription factor using HepaRG (AID 2283490). In outline:
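HepaRG, 48 h exposure, 8-pt half-log series from 100 uM, 0.5% DMSO vehicle; EGR1 transcript by TaqMan qRT-PCR (Fluidigm array), housekeeping-normalized; bidirectional fit relative to DMSO baseline.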

Read-out in test [4]: Ezrin (EZR), EZR (gene 7430)
The test can be described thus: LTEA_HepaRG_EZR: Life Technologies and Expression Analysis (LTEA) Assay for Ezrin (EZR) using HepaRG (AID 2283491). In outline:
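Read-out is EZR transcript level by qRT-PCR, normalized to three housekeeping genes and fitted bidirectionally against the DMSO control. Human HepaRG cells received test chemicals for 48 h at eight half-log concentrations up to 100 uM in 0.5% DMSO.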

Read-out in test [5]: Cytochrome P450 3A7 (Homo sapiens) (UniProt P24462)
Kind of test: LTEA_HepaRG_CYP3A7: Life Technologies and Expression Analysis (LTEA) Assay for CYP3A7 using HepaRG (AID 2283492). In outline:
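CYP3A7 transcript levels were read by TaqMan qRT-PCR on Fluidigm arrays after 48 h chemical exposure of human HepaRG cells, with housekeeping-gene normalisation. Eight half-log concentrations up to 100 uM in 0.5% DMSO were tested in duplicate.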

Read-out in the next test: CYP3A5 (gene 1577)
Kind of test: LTEA_HepaRG_CYP3A5: Life Technologies and Expression Analysis (LTEA) Assay for CYP3A5 using HepaRG (AID 2283493). In outline:
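Readout was CYP3A5 mRNA by qRT-PCR. HepaRG cultures were exposed for 48 h in serum-free induction medium to chemicals at up to 100 uM, and responses were fitted in both directions relative to DMSO vehicle.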

Read-out in test [6]: Fatty Acid-Binding Protein 1 (FABP1), FABP1 (gene 2168)
Kind of test: LTEA_HepaRG_FABP1: Life Technologies and Expression Analysis (LTEA) Assay for Fatty Acid-Binding Protein 1 (FABP1) using HepaRG (AID 2283494). In outline:
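qRT-PCR readout of FABP1 transcript (normalized to three housekeeping genes) after 48 h chemical exposure of HepaRG cells; eight concentrations, half-log steps, max 100 uM, 0.5% DMSO vehicle; gain or loss fitted relative to DMSO baseline.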

Read-out in test [7]: Cytochrome P450 4A22 (Homo sapiens) (UniProt Q5TCH4)
Kind of test: LTEA_HepaRG_CYP4A22: Life Technologies and Expression Analysis (LTEA) Assay for Cytochrome P450 4A22 (CYP4A22) using HepaRG (AID 2283495). In a few lines:
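HepaRG, 48 h post-plating -> serum-free induction medium; dosed 48 h, duplicate, 8 conc. (100 uM top, half-log), 0.5% DMSO. Readout: CYP4A22 mRNA by qRT-PCR, ACTB/GAPDH/POLR2A normalization; gain/loss fit relative to DMSO.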

Read-out in test [8]: Cytochrome P450 7A1 (Homo sapiens) (UniProt P22680)
The test can be described thus: LTEA_HepaRG_CYP7A1: Life Technologies and Expression Analysis (LTEA) Assay for Cytochrome P450 7A1 (CYP7A1) using HepaRG (AID 2283496). In a few lines:
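Using 0.5% DMSO as vehicle and baseline, chemicals were tested in duplicate over an 8-point range from 100 uM on HepaRG cells for 48 h; qRT-PCR signals were normalised to ACTB, GAPDH and POLR2A.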

Read-out in test [9]: Glutathione S-Transferase (GSTA2), GSTA2 (gene 2939)
Kind of test: LTEA_HepaRG_GSTA2: Life Technologies and Expression Analysis (LTEA) Assay for Glutathione S-Transferase (GSTA2) using HepaRG (AID 2283497). In outline:
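qRT-PCR readout of GSTA2 transcript, normalized to three housekeeping genes, fitted bidirectionally against 0.5% DMSO baseline. Differentiated HepaRG cells received compound for 48 h at 8 concentrations (top 100 uM, half-log steps).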

Read-out in test [10]: Glutamate-cysteine ligase catalytic (GCLC), GCLC (gene 2729)
The test can be described thus: LTEA_HepaRG_GCLC: Life Technologies and Expression Analysis (LTEA) Assay for Glutamate-cysteine ligase catalytic (GCLC) using HepaRG (AID 2283498). In outline: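 HepaRG, 48 h exposure, 8-pt half-log series from 100 uM, 0.5% DMSO vehicle; TaqMan qRT-PCR for GCLC mRNA, housekeeping-normalized; bidirectional curve fit vs DMSO baseline.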

Read-out in test [11]: growth arrest and DNA damage 45 (GADD45G), GADD45G (gene 10912)
The test can be described thus: LTEA_HepaRG_GADD45G: Life Technologies and Expression Analysis (LTEA) Assay for growth arrest and DNA damage 45 (GADD45G) using HepaRG (AID 2283499). In a few lines:
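HepaRG, 48 h exposure, top 100 uM, half-log 8-point series, 0.5% DMSO vehicle, duplicates. Readout: GADD45G transcript by qRT-PCR (Fluidigm array), housekeeping-normalised (ACTB/GAPDH/POLR2A). Bidirectional curve fit vs DMSO baseline.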

Read-out in test [12]: Glutamate-cysteine ligase regulatory (GCLM), GCLM (gene 2730)
The test can be described thus: LTEA_HepaRG_GCLM: Life Technologies and Expression Analysis (LTEA) Assay for Glutamate-cysteine ligase regulatory (GCLM) using HepaRG (AID 2283500). In outline:
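In this multiplexed HepaRG gene-expression assay, GCLM mRNA change after 48 h treatment (8 concentrations, max 100 uM) was scored against DMSO by bidirectional curve fitting.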

Read-out in test [13]: Heat shock 70 kDa protein 1 (HSPA1A), gene 3303
Kind of test: LTEA_HepaRG_HSPA1A: Life Technologies and Expression Analysis (LTEA) Assay for Heat shock 70 kDa protein 1 (HSPA1A) using HepaRG (AID 2283502). In outline: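 An oxidative-stress marker readout: HepaRG cells treated 48 h in duplicate with an eight-point series (highest 100 uM) had HSPA1A mRNA quantified by TaqMan qRT-PCR. Activity was fitted in both directions using 0.5% DMSO as baseline.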

Read-out in test [14]: Hypoxia-inducible factor 1-alpha (Homo sapiens) (UniProt Q16665)
The test can be described thus: LTEA_HepaRG_HIF1A: Life Technologies and Expression Analysis (LTEA) Assay for Hypoxia-inducible factor 1 (HIF1A) Trancription factor using HepaRG (AID 2283503).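 Also: HIF1A transcript by TaqMan qRT-PCR normalized to ACTB GAPDH and POLR2A.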 In a few lines: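 Gain- or loss-of-signal HIF1A mRNA changes are fitted against a DMSO baseline. HepaRG cultures receive eight concentrations, highest 100 uM, for 48 h in serum-free induction medium with 0.5% DMSO.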

Read-out in test [15]: 3-Hydroxy-3-Methylglutaryl-CoA Synthase 2 (HMGCS2), HMGCS2 (gene 3158)
Kind of test: LTEA_HepaRG_HMGCS2: Life Technologies and Expression Analysis (LTEA) Assay for 3-Hydroxy-3-Methylglutaryl-CoA Synthase 2 (HMGCS2) using HepaRG (AID 2283504). In outline:
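qRT-PCR read-out of HMGCS2 transcript, normalised to three housekeeping genes, in HepaRG cells after 48 h chemical exposure. Eight-point curves from 100 uM, half-log dilutions, 0.5% DMSO vehicle; gain or loss fitted relative to DMSO baseline.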

Read-out in test [16]: Insulin Like Growth Factor 1 (IGF1), IGF1 (gene 3479)
Kind of test: LTEA_HepaRG_IGF1: Life Technologies and Expression Analysis (LTEA) Assay for Insulin Like Growth Factor 1 (IGF1) using HepaRG (AID 2283506). In outline:
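Endpoint: IGF1 mRNA change by qRT-PCR, housekeeping-normalized, fitted bidirectionally relative to 0.5% DMSO vehicle. Human HepaRG cells were treated 48 h in serum-free induction medium, eight half-log concentrations topping at 100 uM.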

Read-out in test [17]: Intercellular Adhesion Molecule 1 (ICAM1), ICAM1 (gene 3383)
Kind of test: LTEA_HepaRG_ICAM1: Life Technologies and Expression Analysis (LTEA) Assay for Intercellular Adhesion Molecule 1 (ICAM1) using HepaRG (AID 2283507). In outline:
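HepaRG, 48 h exposure, 8-pt half-log series from 100 uM, 0.5% DMSO vehicle, duplicates. Readout: TaqMan qRT-PCR mRNA, housekeeping-normalized (ACTB/GAPDH/POLR2A). Bidirectional curve fit vs DMSO baseline.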

Activity calls are given as the source filed them. The calls were made as follows: active = hit-call score of the fitted dose curve at least 0.9, where 1 is the maximum; inactive = score below 0.9.

Chain of Hypoxia-inducible factor 1-alpha (Homo sapiens) (Q16665 whole entry, looked up): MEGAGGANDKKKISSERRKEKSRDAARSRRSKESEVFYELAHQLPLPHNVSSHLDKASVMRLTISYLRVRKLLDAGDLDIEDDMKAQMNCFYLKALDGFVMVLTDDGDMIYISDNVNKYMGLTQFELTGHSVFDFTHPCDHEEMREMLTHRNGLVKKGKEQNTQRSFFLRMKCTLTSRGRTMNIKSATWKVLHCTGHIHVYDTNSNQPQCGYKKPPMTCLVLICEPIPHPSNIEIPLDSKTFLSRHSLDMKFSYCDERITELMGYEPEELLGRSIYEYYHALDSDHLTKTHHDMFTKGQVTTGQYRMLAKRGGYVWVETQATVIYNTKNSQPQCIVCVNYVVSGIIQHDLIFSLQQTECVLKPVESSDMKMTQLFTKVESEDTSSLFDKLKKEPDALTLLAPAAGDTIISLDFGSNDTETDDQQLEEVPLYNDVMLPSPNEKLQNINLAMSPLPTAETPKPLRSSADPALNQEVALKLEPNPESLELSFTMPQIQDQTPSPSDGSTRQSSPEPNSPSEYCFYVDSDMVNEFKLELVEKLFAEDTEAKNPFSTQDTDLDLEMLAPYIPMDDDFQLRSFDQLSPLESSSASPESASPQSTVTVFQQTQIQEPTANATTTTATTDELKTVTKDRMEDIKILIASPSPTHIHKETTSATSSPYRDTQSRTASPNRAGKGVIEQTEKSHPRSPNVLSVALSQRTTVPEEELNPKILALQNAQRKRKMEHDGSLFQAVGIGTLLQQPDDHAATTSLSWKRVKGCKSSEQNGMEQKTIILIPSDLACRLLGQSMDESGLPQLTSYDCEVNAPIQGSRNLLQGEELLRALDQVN
Chain of Cytochrome P450 3A7 (Homo sapiens) (P24462 whole entry, looked up): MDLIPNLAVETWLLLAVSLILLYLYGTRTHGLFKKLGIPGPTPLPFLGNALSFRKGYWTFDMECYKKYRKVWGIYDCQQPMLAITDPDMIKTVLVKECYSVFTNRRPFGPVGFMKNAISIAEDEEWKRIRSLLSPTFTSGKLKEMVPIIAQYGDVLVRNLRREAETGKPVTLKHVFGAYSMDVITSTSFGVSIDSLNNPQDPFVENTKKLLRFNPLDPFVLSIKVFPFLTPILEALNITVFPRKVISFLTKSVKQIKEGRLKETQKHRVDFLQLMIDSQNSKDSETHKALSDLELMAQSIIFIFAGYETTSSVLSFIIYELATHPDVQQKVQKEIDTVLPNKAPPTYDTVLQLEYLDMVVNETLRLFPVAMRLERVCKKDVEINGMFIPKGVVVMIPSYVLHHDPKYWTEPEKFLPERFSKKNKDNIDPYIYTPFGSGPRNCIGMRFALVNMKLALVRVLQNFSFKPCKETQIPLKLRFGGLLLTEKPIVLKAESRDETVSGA

Regarding `Cc1cc2c3c(c1)C(c1ccccc1)=N[C@@H](NC(=O)c1ccncc1)C(=O)N3CC2`, the AC50 (as a rule, the concentration giving half of the maximal activity seen) in test [1] is 75.6 µM (active); in test [4], 50 µM (active); in [5], 12.2 µM (active); in test [6] it was 50 µM (active); in test [7] it was 36 µM (active); in test [8], 50 µM (active). Moreover, the AC50 in test [13] is 50 µM (active); in test [15], 71.2 µM (active); in [16], 39.3 µM (active). Also, the compound was called inactive (in test [2]; in [3]; with CYP3A5 (gene 1577); in [9]; in [10]; in test [11]). Moreover, the outcome in test [12], in test [14] and in [17] was inactive.
`O=C(NC(=O)c1c(F)cccc1F)Nc1cc(Cl)c(OC(F)(F)C(F)F)c(Cl)c1`: the result (in test [1]; in [2]; in test [3]; in test [4]; in test [5]; in the test with CYP3A5 (gene 1577)) was inactive. In addition, the call in [7], in test [9], in [10], in [11], in test [12] and in test [13] was inactive. In addition, the compound was classed as inactive in test [14], in [16] and in test [17]. For the same compound, the AC50 in test [6] is 25.1 µM (active); in [8], 13.6 µM (active); in test [15], 34.7 µM (active).
As to `CCSC(=O)N(CC)C1CCCCC1`, the outcome (in test [1]; in test [2]; in [3]; in test [4]; in test [5]; with CYP3A5 (gene 1577)) was inactive. In addition, the compound was classed as inactive in test [6], in [7], in [9], in test [10], in test [12] and in test [13]. The call in [14], in [15], in test [16] and in [17] was inactive.
As to `CCC(=O)O[C@H]1CC[C@H]2[C@@H]3CCC4=CC(=O)CC[C@]4(C)[C@H]3CC[C@]12C`, the compound was called inactive (in test [1]; in test [2]; in test [3]; in test [4]; in test [5]; with CYP3A5 (gene 1577)). Besides, the outcome in [9], in test [10], in [11], in test [12], in test [13] and in [14] was inactive. The call in [15], in test [16] and in test [17] was inactive. In addition, the half-maximal activity concentration (AC50) in [6] is 19.9 µM (active); in test [7], 0.308 µM (active); in test [8], 13.1 µM (active).
Turning to `ClC1=C(Cl)[C@]2(Cl)[C@@H]3[C@@H]4C[C@@H]([C@H]5O[C@@H]45)[C@@H]3[C@@]1(Cl)C2(Cl)Cl`, the AC50 in test [1] was 62.8 µM (active); in test [6], 0.0265 µM (active); in test [7], 34.2 µM (active); in [8], 0.0248 µM (active); in test [9] it was 50 µM (active); in [14] it was 0.0315 µM (active). Moreover, the AC50 was 50 µM (active) in [15], 9.92 µM (active) in test [16] and 9.92 µM (active) in [17]. Also, the result (in test [2]; in test [3]; in [4]; in test [5]; with CYP3A5 (gene 1577); in test [10]) was inactive. Also, the result in test [11], in test [12] and in test [13] was inactive.
Turning to `NS(=O)(=O)C(F)(F)C(F)(F)C(F)(F)C(F)(F)C(F)(F)C(F)(F)C(F)(F)C(F)(F)F`, the AC50 in test [1] is 28.9 µM (active); in [2], 8.93 µM (active); in [3] it was 89 µM (active); in test [4] it was 11.4 µM (active); in test [5], 7.34 µM (active); with CYP3A5 (gene 1577), 21 µM (active). Besides, the AC50 in test [6] is 9.04 µM (active); in test [7], 11.1 µM (active); in test [8], 8.86 µM (active); in [9] it was 13 µM (active); in test [10], 5.02 µM (active); in [11] it was 50 µM (active). For the same compound, the AC50 in test [12] is 0.993 µM (active); in test [13], 75.5 µM (active); in test [14], 11.4 µM (active); in test [15], 12.8 µM (active); in [16], 22.3 µM (active). For the same compound, the compound was classed as inactive in test [17].

The record behind these values is PubChem BioAssay (EPA / NIEHS).
